Laboratory results taken from PubChem BioAssay (EPA / NIEHS).
“And” between values parts separate entries of the source, which are not always exact repeats. Equal entries are not always repeated. Records with an inconclusive call do not appear. The source made the active and inactive calls. The calls were made as follows, unless noted: active = hit-call score of the fitted dose curve at least 0.9, where 1 is the maximum; inactive = score below 0.9.

Key:
[1] = molecular target: Myc proto-oncogene protein (Homo sapiens) (UniProt P01106); test: ATG_Myc_CIS: Attagene CIS-FACTORIAL HepG2 Assay for human Myelocytomatosis (Myc) Proto-Oncogene Transcription Factor (AID 2282990); settings: HepG2, Attagene cis-reporter transcription factor activity; actives raise or lower the signal
Method in brief: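 DMSO-normalised, bidirectionally fitted reporter mRNA signal. HepG2 cells transfected with cis reporter constructs, treated 24 h; transcripts detected by RT-PCR, 6-FAM primer extension and CE.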

[2] = ATG_NF_kB_CIS: Attagene CIS-FACTORIAL HepG2 Assay for human Nuclear Factor Kappa B (NF-kB) (AID 2282991); settings: HepG2 Attagene cis-factorial NF-kB reporter mRNA; actives raise or lower the signal
Method in brief: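 HepG2, transient multi-reporter transfection, cis promoter elements (endogenous TFs). 24 h exposure. Total RNA → RT → PCR → 6-FAM label → HpaI → CE. Gain/loss vs DMSO.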

[3] = ATG_NRF2_ARE_CIS: Attagene CIS-FACTORIAL HepG2 Assay for human Nuclear Factor Erythroid 2 Related Factor 2 (NFR2) response to Antioxidant Response Elements (ARE) (AID 2282992); settings: HepG2 Attagene ARE/NRF2 reporter, transcription factor activity; actives raise or lower the signal;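 as to AC50: reporter mRNA level measured by RT-PCR and capillary electrophoresis fluorescence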
Method in brief: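 Endogenous transcription factor activity in human liver HepG2 cells is tracked via a cis-element-driven reporter within a multiplexed set. mRNA induction is read by RT-PCR and capillary electrophoresis after 24 h, with DMSO as baseline.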

[4] = ATG_Oct_MLP_CIS: Attagene CIS-FACTORIAL HepG2 Assay for human Octamer-Binding Transcription Factor (Oct) (AID 2282993); settings: HepG2 Attagene cis-factorial Oct reporter, mRNA; actives raise or lower the signal
Method in brief: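 Read-out: reporter mRNA via RT-PCR plus capillary electrophoresis of 6-FAM-labelled fragments. Transiently transfected HepG2, 24 h exposure, endogenous TF activity on cis elements. Gain or loss of signal fitted relative to DMSO.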

[5] = molecular target: Cellular tumor antigen p53 (Homo sapiens) (UniProt P04637); test: ATG_p53_CIS: Attagene CIS-FACTORIAL HepG2 Assay for human p53 Transcription Factor (AID 2282994); settings: HepG2 p53 cis-element reporter, Attagene mRNA; actives raise or lower the signal
Method in brief: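 Steps: transfect HepG2 with multiplexed cis reporter constructs; dose chemicals 24 h; extract RNA, reverse-transcribe, PCR-amplify reporter sequences; FAM-label, HpaI-digest, resolve fragments by CE. Activity fitted both directions relative to DMSO.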

[6] = BSK_3C_TissueFactor: BioMAP Diversity Plus: 3C Assay for Tissue Factor Biomarker Activity (AID 2282997); settings: BioMAP 3C HUVEC, tissue factor biomarker readout; actives raise or lower the signal
Method in brief: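 After a 24 h chemical exposure of primary human umbilical vein endothelial cells, Tissue Factor levels were quantified by ELISA.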

[7] = BSK_3C_uPAR: BioMAP Diversity Plus: 3C Assay for Urokinase-type plasminogen activator receptor (uPAR) Biomarker Activity (AID 2282998); settings: BioMAP 3C HUVEC, uPAR biomarker ELISA; actives raise or lower the signal
Method in brief: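 HUVEC primary cells; 24 h post-dose; uPAR by ELISA; gain or loss of signal fitted bidirectionally vs DMSO baseline.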

[8] = BSK_4H_Eotaxin3: BioMAP Diversity Plus: 4H Assay for Eotaxin 3 Biomarker Activity (AID 2283000); settings: primary human endothelial cells (HUVEC); actives raise or lower the signal;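 also: CCL26 protein level quantified by ELISA in parallel with SRB cytotoxicity check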
Method in brief: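 Chemicals were added to human umbilical vein endothelium cultures, and Eotaxin-3 was quantified by ELISA at 24 h. Values were derived by bidirectional fitting with DMSO serving as negative control and activity baseline.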

[9] = molecular target: human Peroxisome Proliferator-activated Receptor alpha (PPARa), PPARA (gene 5465) (UniProt Q07869); test: ATG_PPARa_TRANS: Attagene TRANS-FACTORIAL HepG2 Assay for human Peroxisome Proliferator-activated Receptor alpha (PPARa) (AID 2283001; active = hit-call score of the fitted dose curve at least 0.9, where 1 is the maximum)
Method in brief: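 Exposure: 24 h, transiently transfected HepG2 cells. Endpoint: GAL4-UAS reporter mRNA, RT-PCR with capillary electrophoresis fluorescence. Baseline: DMSO; increases fitted.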

[10] = molecular target: human Peroxisome Proliferator-activated Receptor delta (PPARd), PPARD (gene 5467) (UniProt Q03181); test: ATG_PPARd_TRANS: Attagene TRANS-FACTORIAL HepG2 Assay for human Peroxisome Proliferator-activated Receptor delta (PPARd) (AID 2283002; active = hit-call score of the fitted dose curve at least 0.9, where 1 is the maximum)
Method in brief: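 Measured quantity: GAL4-UAS reporter transcript induction in HepG2 after 24 h chemical dosing, with NR-Gal4 chimeras supplied by transient transfection. Detection by RT-PCR and capillary electrophoresis; upward fit against DMSO.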

[11] = BSK_3C_Proliferation: Cell Proliferation Assessment in the BioMAP Diversity Plus: 3C Assay (AID 2283006); settings: primary human endothelial cells (HUVEC);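 as to AC50: potency may reflect either rise or fall in cell number versus DMSO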
Method in brief: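 HUVEC, sub-confluent; 48 h chemical exposure; 10% TCA fix, 0.1% SRB stain, A560 total protein. Gain or loss of signal fitted both directions vs DMSO control.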

[12] = molecular target: Peroxisome proliferator-activated receptor gamma (Homo sapiens) (UniProt P37231); test: ATG_PPARg_TRANS: Attagene TRANS-FACTORIAL HepG2 Assay for human Peroxisome Proliferator-activated Receptor-gamma (PPARg) (AID 2283007; active = hit-call score of the fitted dose curve at least 0.9, where 1 is the maximum)
Method in brief: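 Multiplexed reporter transcription units in HepG2, 24 h dosing, reporter transcripts quantified by fluorescent RT-PCR and capillary electrophoresis. Increase over DMSO scored.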

[13] = molecular target: Nuclear receptor subfamily 1 group I member 2 (Homo sapiens) (UniProt O75469); test: ATG_PXR_TRANS: Attagene TRANS-FACTORIAL HepG2 Assay for human Pregnane X Receptor (PXR) (AID 2283008; active = hit-call score of the fitted dose curve at least 0.9, where 1 is the maximum)
Method in brief: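 HepG2 transfected (FuGene 6) with GAL4-UAS reporter units + PXR-Gal4 chimera; dosed 24 h. Total RNA → oligo(dT) RT → PCR → 6-FAM primer extension → HpaI cut → CE. Gain-of-signal vs DMSO.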

[14] = molecular target: Retinoic acid receptor RXR-alpha (Homo sapiens) (UniProt P19793); test: ATG_RXRa_TRANS: Attagene TRANS-FACTORIAL HepG2 Assay for human Retinoid X Receptor alpha (RXRa) (AID 2283012; active = hit-call score of the fitted dose curve at least 0.9, where 1 is the maximum)
Method in brief: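 Read-out: fluorescent reporter-transcript fragments quantified by capillary electrophoresis after RT-PCR. Transiently transfected HepG2 cells carrying GAL4-UAS reporters and NR-GAL4 chimeras were exposed to chemical for 24 h; activity scored as increase over DMSO.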

[15] = BSK_3C_VCAM1: BioMAP Diversity Plus: 3C Assay for Vascular cell adhesion molecule 1 (VCAM1) Biomarker Activity (AID 2282999); settings: BioMAP 3C HUVEC, VCAM1 ELISA, cytokine-stimulated; actives raise or lower the signal
Method in brief: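 Vascular primary endothelium (human umbilical vein) was exposed to chemicals and assayed 24 h later. VCAM-1 levels came from ELISA, with DMSO serving as baseline for bidirectional fitting.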

[16] = read-out: Intercellular Adhesion Molecule 1 (ICAM1), ICAM1 (gene 3383); test: BSK_3C_ICAM1: BioMAP Diversity Plus: 3C Assay for Intercellular Adhesion Molecule 1 (ICAM1) Biomarker Activity (AID 2283003); settings: primary human endothelial cells (HUVEC); actives raise or lower the signal
Method in brief: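 ELISA read-out of ICAM-1; HUVEC (primary human), 3C system, 24 h post-dosing; bidirectional fit vs DMSO baseline.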

[17] = molecular target: human RAR-related Orphan Receptor beta (RORb), RORB (gene 6096) (UniProt Q92753); test: ATG_RORb_TRANS: Attagene TRANS-FACTORIAL HepG2 Assay for human RAR-related Orphan Receptor beta (RORb) (AID 2283010; active = hit-call score of the fitted dose curve at least 0.9, where 1 is the maximum)
Method in brief: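 HepG2, transient MRTU transfection (GAL4-UAS reporters, exogenous NR-Gal4 chimeras); 24 h compound exposure; total RNA → RT-PCR → 6-FAM primer extension → HpaI digest → CE fluorescence. Positive direction vs DMSO baseline.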

Measured: AC50

Nuclear receptor subfamily 1 group I member 2 (Homo sapiens), sequence (O75469 whole entry, looked up, the tested form may be a part): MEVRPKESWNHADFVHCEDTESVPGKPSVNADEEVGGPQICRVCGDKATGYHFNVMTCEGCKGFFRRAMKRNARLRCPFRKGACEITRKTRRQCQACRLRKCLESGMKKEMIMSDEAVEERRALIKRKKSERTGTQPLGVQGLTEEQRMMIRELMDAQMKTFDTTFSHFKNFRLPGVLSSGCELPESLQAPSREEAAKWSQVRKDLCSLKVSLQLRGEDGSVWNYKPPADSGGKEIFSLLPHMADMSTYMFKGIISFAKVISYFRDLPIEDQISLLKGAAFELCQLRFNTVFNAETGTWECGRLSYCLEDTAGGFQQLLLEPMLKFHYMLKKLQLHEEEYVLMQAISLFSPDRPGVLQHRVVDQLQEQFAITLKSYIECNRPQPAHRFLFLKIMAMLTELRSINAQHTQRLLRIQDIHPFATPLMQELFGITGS
Peroxisome proliferator-activated receptor gamma (Homo sapiens), sequence (P37231 whole entry, looked up): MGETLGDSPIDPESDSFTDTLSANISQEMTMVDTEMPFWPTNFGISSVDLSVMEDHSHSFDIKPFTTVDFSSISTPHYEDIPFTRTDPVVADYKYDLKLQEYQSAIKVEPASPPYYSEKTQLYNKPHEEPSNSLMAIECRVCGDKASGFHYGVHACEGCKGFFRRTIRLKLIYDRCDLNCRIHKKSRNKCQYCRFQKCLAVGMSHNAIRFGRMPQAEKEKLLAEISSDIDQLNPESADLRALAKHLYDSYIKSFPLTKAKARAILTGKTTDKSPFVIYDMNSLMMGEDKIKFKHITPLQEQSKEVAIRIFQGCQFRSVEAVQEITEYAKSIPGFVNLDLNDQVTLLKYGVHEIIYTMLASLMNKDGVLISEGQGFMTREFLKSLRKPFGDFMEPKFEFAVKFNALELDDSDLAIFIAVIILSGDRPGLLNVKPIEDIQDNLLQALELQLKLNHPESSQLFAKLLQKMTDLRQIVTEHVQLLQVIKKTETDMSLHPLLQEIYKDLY
Myc proto-oncogene protein (Homo sapiens), sequence (P01106 whole entry, looked up): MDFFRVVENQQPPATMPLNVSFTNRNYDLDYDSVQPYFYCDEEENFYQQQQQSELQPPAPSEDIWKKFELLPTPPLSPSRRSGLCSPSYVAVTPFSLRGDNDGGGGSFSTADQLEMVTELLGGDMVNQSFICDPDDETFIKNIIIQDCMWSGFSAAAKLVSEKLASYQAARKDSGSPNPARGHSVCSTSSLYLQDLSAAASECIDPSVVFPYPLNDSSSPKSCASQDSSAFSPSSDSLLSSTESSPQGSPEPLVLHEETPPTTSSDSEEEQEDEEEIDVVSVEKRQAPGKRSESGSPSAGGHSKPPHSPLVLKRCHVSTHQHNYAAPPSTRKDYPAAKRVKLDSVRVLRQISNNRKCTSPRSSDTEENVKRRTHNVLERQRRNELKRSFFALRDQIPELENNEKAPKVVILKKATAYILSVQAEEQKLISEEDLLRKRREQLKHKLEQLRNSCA
Cellular tumor antigen p53 (Homo sapiens), sequence (P04637 whole entry, looked up, the tested form may be a part): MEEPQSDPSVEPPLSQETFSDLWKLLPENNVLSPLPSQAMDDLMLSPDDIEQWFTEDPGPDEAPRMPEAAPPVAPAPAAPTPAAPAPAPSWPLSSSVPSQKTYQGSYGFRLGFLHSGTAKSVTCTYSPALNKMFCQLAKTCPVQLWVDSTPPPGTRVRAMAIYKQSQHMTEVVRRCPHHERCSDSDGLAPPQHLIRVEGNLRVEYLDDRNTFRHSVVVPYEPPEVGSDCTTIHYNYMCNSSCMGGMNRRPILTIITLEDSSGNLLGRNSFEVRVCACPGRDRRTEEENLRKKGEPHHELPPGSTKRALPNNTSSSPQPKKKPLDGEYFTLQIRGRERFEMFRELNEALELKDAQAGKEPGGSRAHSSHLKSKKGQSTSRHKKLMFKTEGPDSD
human Peroxisome Proliferator-activated Receptor delta (PPARd), PPARD (gene 5467), sequence (Q03181 whole entry, looked up, the tested form may be a part): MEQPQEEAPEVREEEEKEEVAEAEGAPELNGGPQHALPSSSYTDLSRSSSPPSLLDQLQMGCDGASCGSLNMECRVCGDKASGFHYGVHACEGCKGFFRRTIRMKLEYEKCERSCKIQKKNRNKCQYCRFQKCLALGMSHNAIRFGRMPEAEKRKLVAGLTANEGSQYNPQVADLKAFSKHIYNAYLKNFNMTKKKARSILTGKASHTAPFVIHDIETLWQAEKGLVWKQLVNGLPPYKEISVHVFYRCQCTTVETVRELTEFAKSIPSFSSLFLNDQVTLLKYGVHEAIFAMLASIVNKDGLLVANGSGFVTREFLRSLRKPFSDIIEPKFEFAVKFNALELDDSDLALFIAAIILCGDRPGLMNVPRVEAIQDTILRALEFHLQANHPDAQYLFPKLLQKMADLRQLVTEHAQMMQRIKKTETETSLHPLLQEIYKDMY
Retinoic acid receptor RXR-alpha (Homo sapiens), sequence (P19793 whole entry, looked up, the tested form may be a part): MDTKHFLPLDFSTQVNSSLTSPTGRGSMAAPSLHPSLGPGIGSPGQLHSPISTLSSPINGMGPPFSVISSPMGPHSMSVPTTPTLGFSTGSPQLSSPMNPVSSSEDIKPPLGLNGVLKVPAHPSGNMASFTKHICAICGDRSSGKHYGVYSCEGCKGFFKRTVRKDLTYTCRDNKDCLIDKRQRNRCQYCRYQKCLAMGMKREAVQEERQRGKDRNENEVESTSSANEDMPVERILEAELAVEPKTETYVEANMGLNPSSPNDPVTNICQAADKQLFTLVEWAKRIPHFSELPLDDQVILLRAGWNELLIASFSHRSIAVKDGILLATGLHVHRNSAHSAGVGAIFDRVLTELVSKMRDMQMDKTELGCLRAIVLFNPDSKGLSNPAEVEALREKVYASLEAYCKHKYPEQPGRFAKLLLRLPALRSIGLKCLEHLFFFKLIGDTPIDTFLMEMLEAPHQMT
human Peroxisome Proliferator-activated Receptor alpha (PPARa), PPARA (gene 5465), sequence (Q07869 whole entry, looked up, the tested form may be a part): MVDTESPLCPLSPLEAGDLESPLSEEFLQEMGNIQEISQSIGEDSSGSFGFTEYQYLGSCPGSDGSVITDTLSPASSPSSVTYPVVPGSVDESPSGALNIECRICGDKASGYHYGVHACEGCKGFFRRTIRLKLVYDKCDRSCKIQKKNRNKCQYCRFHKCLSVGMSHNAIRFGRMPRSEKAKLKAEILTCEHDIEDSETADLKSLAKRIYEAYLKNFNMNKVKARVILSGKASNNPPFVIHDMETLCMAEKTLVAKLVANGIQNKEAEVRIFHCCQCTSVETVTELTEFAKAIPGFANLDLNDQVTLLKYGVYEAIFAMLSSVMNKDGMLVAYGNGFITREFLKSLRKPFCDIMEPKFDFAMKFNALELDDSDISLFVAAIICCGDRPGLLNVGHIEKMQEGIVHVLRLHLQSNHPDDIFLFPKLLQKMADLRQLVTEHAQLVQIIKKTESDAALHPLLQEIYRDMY
human RAR-related Orphan Receptor beta (RORb), RORB (gene 6096), sequence (Q92753 whole entry, looked up, the tested form may be a part): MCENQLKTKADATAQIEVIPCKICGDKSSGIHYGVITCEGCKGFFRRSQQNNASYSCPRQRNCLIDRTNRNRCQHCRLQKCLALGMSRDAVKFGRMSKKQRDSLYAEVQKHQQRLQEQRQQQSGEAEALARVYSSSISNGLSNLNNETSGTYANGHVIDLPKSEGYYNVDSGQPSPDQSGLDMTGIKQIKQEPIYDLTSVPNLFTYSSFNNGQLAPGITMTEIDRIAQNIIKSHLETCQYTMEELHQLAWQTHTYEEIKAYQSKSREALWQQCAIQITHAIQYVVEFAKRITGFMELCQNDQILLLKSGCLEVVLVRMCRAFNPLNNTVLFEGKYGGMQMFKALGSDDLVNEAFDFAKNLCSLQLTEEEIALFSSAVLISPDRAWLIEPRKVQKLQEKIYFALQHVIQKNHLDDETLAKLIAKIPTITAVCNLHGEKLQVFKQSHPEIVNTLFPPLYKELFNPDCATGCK

CCCCCCOC(=O)c1ccccc1C(=O)OCCCCCC
active: [3] 16.2 µM | [11] 14.6 µM | [12] 12.9 µM | [13] 4.17 µM
inactive: [1] | [2] | [4] | [5] | [6] | [7] | [8] | [9] | [10] | [14]

Cc1cccc(C)c1N
inactive: [1] | [2] | [3] | [4] | [5] | [6] | [7] | [15] | [8] | [16] | [11]

O=S(=O)(O)C(F)(F)C(F)(F)C(F)(F)C(F)(F)C(F)(F)C(F)(F)F
inactive: [1] | [2] | [4] | [5] | [6] | [7] | [15] | [8] | [10] | [16] | [11] | [13] | [17] | [14]
active: [3] 132 µM [middle of 4 runs] | [12] 32.5 µM and 79.5 µM and 61.7 µM
